Bioassay records deposited in PubChem BioAssay by several laboratories.
GIRK2 activator: GIRK2 channel activators by thallium flux; P48051; HEK293 GIRK2/NPY4 cells, thallium flux fluorescence; activation (% efficacy), % for hits at 37.5 µM; 34,000 tested, under 10 active; AID 1259324;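 active means primary screen hit, no activity in plain HEK293 cells, and in GIRK2-only cells above 5% efficacy rising with concentration; inactive means the rest, including fluorescent compounds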;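 further: efficacy is normalized control-subtracted fluorescence 15 s after thallium addition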
GluA2 TARP mod: GluA2-stargazin AMPA receptor complex modulation | HEK293 GluA2+stargazin, membrane potential dye (FDSS), glutamate EC50; hits were called plate by plate, in both directions | calls only at 30 µM | 3.5% of 40,000 active | AID 1259245;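 active means any of four per-well response measures lying three or more SD from its plate-wide compound average, in either direction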
Calls only; - = inactive; . = no result given; + = active, no number. Only a selection was taken, and hits are over-represented in it overall.

SMILES	GIRK2 activator	GluA2 TARP mod
CCN(CC)S(=O)(=O)c1ccc(C(=O)Nc2nnc(-c3ccc(Br)s3)o2)cc1	-	+
O=C(Oc1ccccc1OC(=O)N1CCOCC1)N1CCOCC1	.	+
CCOC(=O)c1ccc(S(=O)(=O)NCCOc2ccc(-c3ccccc3)nn2)cc1	-	+
Cc1ccc(C)c(Cn2c(C3CC(=O)N(c4ccccc4)C3)nc3ccccc32)c1 (stereo unspecified)	.	+
COc1ccc(S(=O)(=O)CCC(=O)N(Cc2ccccn2)c2nc3ccccc3s2)cc1	-	-
Cn1c(=O)c2c(nc(N3CCOCC3)n2CCSc2nnnn2-c2ccccc2)n(C)c1=O	.	-
CCOc1cc(/C=C/c2ccc3cccc(O)c3n2)cc(Br)c1O	.	-
CC(Sc1nnnn1-c1ccccc1)C(=O)N(C)Cc1cc(=O)[nH]c2ccccc12 (stereo unspecified)	-	-
Cc1cccc(-n2ncc3c(=O)n(CC(=O)N4CCc5ccccc54)cnc32)c1C	.	-
O=S(=O)(c1ccc(Oc2ccccc2)cc1)N1CCN(c2ccc3nncn3n2)CC1	-	-
COc1ccc(Nc2cc(C)nc(-n3cc([N+](=O)[O-])cn3)n2)cc1Cl	-	+
COc1ccc(CCS(=O)(=O)NCC2CCN(C)CC2)cc1	-	-
CC(=O)Nc1ccc(NC(=O)c2ccc(=O)n(Cc3ccccc3Cl)c2)cc1	-	-
c1ccc(-c2nnc(-c3ccncc3)o2)cc1	.	-
Cc1noc(C)c1S(=O)(=O)NCCC(O)c1cccs1 (stereo unspecified)	-	-
COc1ccc(CN2C(=O)C3(OCCCO3)c3ccccc32)cc1OC	.	-
Cc1cc(NC(=O)c2nnn(-c3cccc(Cl)c3)c2C)no1	-	-
O=C(NCCN1CCOCC1)c1ccc(Cl)c(S(=O)(=O)N2CCCCC2)c1	.	-
O=C(Nc1ccccc1Cl)c1ccc(=O)n(Cc2ccccc2F)c1	-	-
Cc1cccc(C(=O)N2CCN(c3nc(C)cc(N4CCCCC4)n3)CC2)c1	.	+
COc1cccc(OCCOCC(O)CN2CCN(c3ccccc3F)CC2)c1 (stereo unspecified)	.	+
COc1cc(CN2CCC(COCc3ccccc3)CC2)cc(OC)c1	-	+
COC(=O)c1sccc1NC(=O)CN1CCCN(Cc2ccccc2)S1(=O)=O	.	-
Cn1c(=O)c2cc(C(=O)Nc3cccc(S(N)(=O)=O)c3)sc2n(C)c1=O	-	+
CCN1CC(c2nc3ccccc3n2Cc2ccc(Cl)cc2Cl)CC1=O (stereo unspecified)	.	+
SMILES	GIRK2 activator	GluA2 TARP mod
COc1ccc(C(=O)Nc2nnc(-c3cc(C)nn3C)o2)cc1OC	-	.
NC(=O)c1cccc(NC(=O)c2ccoc2)c1	-	-
O=C(Nc1ccc(Nc2cc(-n3cccn3)ncn2)cc1)c1ccccc1Cl	-	-
CC(C)(C)C(=O)N(Cc1ccccn1)Cc1ccco1	-	-
CS(=O)(=O)N1CCCC(C(=O)Nc2nnc(-c3ccco3)o2)C1 (stereo unspecified)	-	-
CCOc1ccc(-n2nnnc2CN2CCN(C(=O)c3c(C)noc3C)CC2)cc1	-	-
O=C(Nc1nnc(CS(=O)(=O)c2ccccc2)o1)c1nc2ccccc2s1	-	-
Cc1ccc(C)c(Nc2nnc(CC(=O)NCCC(C)C)s2)c1	-	.
CCCc1nnc2c(=O)n(-c3cc(C)cc(C)c3)ccn12	-	+
COc1ccccc1C1(C(=O)N2CCC(c3ccsc3)CC2)CCOCC1	-	+
COCCn1c(=O)c2c(nc3n2CC(C)CN3c2ccc(Br)cc2)n(C)c1=O (stereo unspecified)	.	+
COc1ccc(S(=O)(=O)Nc2cccc(C(=O)Nc3sc4c(c3C#N)CCCCC4)c2)cc1	-	-
COc1ccc(CNC(=O)/C(C#N)=C/N2CCN(Cc3ccc4c(c3)OCO4)CC2)cc1	-	+
COCC(C)(O)CNC(=O)c1cc(OC)cc(OC)c1 (stereo unspecified)	-	-
O=C(N1CCC(Cn2cccn2)CC1)C1(c2cccs2)CCCC1	-	-
CC(C)(C)NC(=O)NCCC1CCCCN1S(=O)(=O)c1ccccc1 (stereo unspecified)	.	+
COc1ccc(Cl)cc1S(=O)(=O)N1CCN(CC(=O)Nc2cc(C(F)(F)F)ccc2Cl)CC1	.	-
O=C(CC1SC(=O)N(Cc2ccccc2)C1=O)Nc1ccc([N+](=O)[O-])cc1 (stereo unspecified)	-	+
Cc1cc(=O)[nH]c(-n2nc(C)c(CCC(=O)NCc3ccccc3Cl)c2C)n1	-	-
Cc1ccccc1-c1ccc(N2CCN(C(=O)Cc3cccs3)CC2)nn1	-	-
CC1CCN(CC(O)COCCOc2ccc(Br)cc2)CC1 (stereo unspecified)	-	+
CCS(=O)(=O)c1cccc(C(=O)N(CCN2CCOCC2)c2nc3ccccc3s2)c1	-	-
CCCNC(=O)Cn1c(=O)c2c(N3CCN(C(C)=O)CC3)ccnc2n(C)c1=O	.	-
O=C(NCC(O)(c1ccco1)C1CC1)C(=O)Nc1ccccc1Cl (stereo unspecified)	-	-
COc1ccc(CCn2c(C)nc3c(c(=O)c4ccccc4n3C)c2=O)cc1OC	.	-
SMILES	GIRK2 activator	GluA2 TARP mod
Cc1nn(C2CCS(=O)(=O)C2)c2nc(-c3cccs3)cc(C(=O)N3CCC(C(N)=O)CC3)c12 (stereo unspecified)	-	-
CCOc1ccc2ccccc2c1C(=O)NCC1COC2(CCCCC2)O1 (stereo unspecified)	-	+
Cc1ccc(NC(=O)NCC(O)c2ccsc2)cc1C (stereo unspecified)	-	-
O=C(CSc1nccnc1N1CCSCC1)Nc1ccc(Br)cc1	-	-
COC(=O)Cn1c(=O)c2c(nc3n(-c4ccc(C)cc4C)c(C)cn23)n(C)c1=O	.	-
CN(C)c1ccc(-c2oc3ccccc3c(=O)c2O)cc1	.	+
CCC(CC)C(=O)N1CCC2(CC1)NC(=O)NC2=O	-	-
COc1ccc(-n2nc3c(c2NC(=O)C(=O)NCCO)CS(=O)(=O)C3)cc1	-	-
O=C(CC1CCCCN1S(=O)(=O)c1ccccc1)NC1CCCCCC1 (stereo unspecified)	.	+
Cc1cc(=O)[nH]c(-n2nc(-c3ccco3)cc2NC(=O)C2CC2)n1	-	+
CC1=C(C(=O)Nc2ccccc2F)C(c2cccc(Cl)c2)C2=C(CC(C)(C)CC2=O)N1 (stereo unspecified)	.	-
COc1ccc(OC)c2sc(N(CCN3CCOCC3)C(=O)CCc3ccccc3)nc12	.	-
O=C(CN1C(=O)CCC1=O)NCC(O)(c1ccco1)C1CC1 (stereo unspecified)	-	-
Cc1cn2c3c(=O)n(Cc4ccccc4Cl)c(=O)n(C)c3nc2n1CCO	-	-
C=C(C)Cn1c(=O)c2c(nc3n(-c4cc(OC)ccc4OC)c(-c4ccccc4)cn23)n(C)c1=O	-	+
CCOC(=O)c1sc(NC(=O)c2ccncc2)c(C(=O)OCC)c1C	.	+
Cc1nc(NCCNC(=O)Nc2ccc(C)c(F)c2)cc(-n2cccn2)n1	-	-
Cc1ccc(OCC(O)Cn2c(C3CC(=O)N(c4ccccc4F)C3)nc3ccccc32)cc1 (stereo unspecified)	-	-
COc1cccc2cc(C(=O)Nc3nnc(-c4cc(C)n(C)n4)o3)oc12	-	+
Cc1cc(C)n(-c2ccc(N3CCN(C(=O)COc4ncccn4)CC3)nn2)n1	-	.
Cc1cc(C(=O)N(CC2CCCO2)c2nc3ccccc3s2)on1 (stereo unspecified)	-	-
CN(C)CCCNC(=O)C(=O)Nc1ccc2c(c1)OCCO2	-	-
